Source: PubChem BioAssay AID651747 (Johns Hopkins Ion Channel Center, 2012)
The campaign covered roughly 2,400 compounds. About 950 (40%) were called active.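 How the source made its calls: active means thallium flux ratio, averaged over three wells, more than 5 SD below the buffer control mean; inactive means the rest.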 These entries were drawn from the full list.

Experiment: nonspecific thallium influx blockers, KCNK3-free cells – cell-based, non-induced KCNK3 line, FluxOR thallium, triplicate, counter-screen for KCNK3 inhibitor project, primary screen (AID 651747);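 further: host cells are CHO cells without KCNK3 induction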;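 on thallium flux ratio (lower = more inhibition): ratio is peak minus trough fluorescence over baseline then normalized to buffer controls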
Details: non-induced KCNK3 parental cells, at 10 µM; outcome: FluxOR thallium flux; thallium flux ratio (lower = more inhibition): stronger effect = lower value
In the case of `COc1ccc(CC(=O)Nc2nc(-c3ccc(F)c(F)c3)cs2)cc1OC`, the thallium flux ratio (lower = more inhibition) is reported as 0.102 (active). With `CCCc1cc(C(=O)N2CCCC(CO)(CCCc3ccccc3)C2)n(C)n1` (stereo not drawn) the thallium flux ratio (lower = more inhibition) was 0.152 (active). For `Cc1ccc(S(=O)(=O)NCc2cn3ccsc3n2)c(C)c1`, the thallium flux ratio (lower = more inhibition) was “inactive”. With `Cc1nc(N2CCOCC2)c2c(C)c(C(=O)Nc3ccc(C(F)(F)F)cc3)sc2n1` the thallium flux ratio (lower = more inhibition) was 0.152 (active). With `CCc1ccc2nc3sc(C(=O)Nc4nnc(CC)s4)c(N)c3cc2c1` the thallium flux ratio (lower = more inhibition) was 0.108 (active). In the case of `C=CCN(C(=O)c1cc(C)cc(C)c1)C1(C(=O)Nc2ccccc2)CCN(C(C)C)CC1`, the thallium flux ratio (lower = more inhibition) is reported as “inactive”. For `COc1ccc(S(=O)(=O)NCCCCOc2ccc(Cl)cc2)cc1`, the thallium flux ratio (lower = more inhibition) was 0.135 (active). For `COc1cccc(CN(C)CC(O)COC(c2ccccc2)c2ccccc2C)c1` (stereo not drawn), the thallium flux ratio (lower = more inhibition) was 0.146 (active). With `N#Cc1nc(Cc2cccc3ccccc23)oc1NCc1ccc2c(c1)OCO2` the thallium flux ratio (lower = more inhibition) was 0.152 (active). With `Cc1cccc(C)c1N1CCN(S(=O)(=O)N2CCCCC2)CC1` the thallium flux ratio (lower = more inhibition) was 0.156 (active). With `[O-][n+]1ccc(OCc2ccccc2)cc1` the thallium flux ratio (lower = more inhibition) was “inactive”. In the case of `COc1ccc2c(c1)C(c1cccs1)=NNC(c1cccnc1)=N2`, the thallium flux ratio (lower = more inhibition) is reported as “inactive”. With `Cc1cc(C)c(C#N)c(SCc2ccc3c(c2)OCO3)n1` the thallium flux ratio (lower = more inhibition) was 0.115 (active). In the case of `COC(=O)c1ccc(COC(=O)C2CCN(S(=O)(=O)c3c(Cl)cccc3Cl)CC2)o1`, the thallium flux ratio (lower = more inhibition) is reported as “inactive”. With `C=CCN(N=Nc1cccc([N+](=O)[O-])c1)c1cccc([N+](=O)[O-])c1` the thallium flux ratio (lower = more inhibition) was “inactive”. For `CN1CCc2ccccc2C1Cc1ccccc1NC(=O)c1sc2ccccc2c1Cl` (stereo not drawn), the thallium flux ratio (lower = more inhibition) was 0.143 (active). For `C=CCc1cc(S(=O)(=O)c2ccc(O)c(CC=C)c2)ccc1O`, the thallium flux ratio (lower = more inhibition) was 0.155 (active). For `C=CCSc1nsc(NC(=O)Nc2cccc(C(C)=O)c2)n1`, the thallium flux ratio (lower = more inhibition) was “inactive”. With `Cc1ccc(NC(=O)COC(=O)CNC(=O)c2ccc(Cl)cc2Cl)cc1S(=O)(=O)N1CCOCC1` the thallium flux ratio (lower = more inhibition) was “inactive”. With `CCCOc1ccc2c3c(c(=O)oc2c1OCCC)CCC3` the thallium flux ratio (lower = more inhibition) was 0.158 (active). With `COc1ccc(C2Nc3ccccc3C(=O)N2Cc2ccccc2)cc1Cn1nnc2ccccc21` (stereo not drawn) the thallium flux ratio (lower = more inhibition) was 0.144 (active). In the case of `O=C(CSc1nc(Nc2ccccc2)nc(N2CCOCC2)n1)Nc1cc(Cl)ccc1O`, the thallium flux ratio (lower = more inhibition) is reported as 0.137 (active). With `CCc1nc(SCC(=O)NNC(=O)c2ccc(C)cc2)c2ccccc2n1` the thallium flux ratio (lower = more inhibition) was “inactive”. For `CSc1nccc(NC(=O)c2ccc(C(C)(C)C)cc2)n1`, the thallium flux ratio (lower = more inhibition) was “inactive”. For `COc1cccc(NC(=S)N(CCc2c(C)[nH]c3ccccc23)Cc2ccco2)c1`, the thallium flux ratio (lower = more inhibition) was 0.153 (active). In the case of `C=CCSc1nnc(N2C(=O)C(O)=C(C(=O)c3ccco3)C2c2ccc(F)cc2)s1` (stereo not drawn), the thallium flux ratio (lower = more inhibition) is reported as 0.101 (active). For `CCCCC(=O)Nc1ccccc1N1CCN(c2ccc(F)cc2)CC1`, the thallium flux ratio (lower = more inhibition) was “inactive”. For `S=C(Nc1cccc(Br)c1)N1CCn2cccc2C1c1cccnc1` (stereo not drawn), the thallium flux ratio (lower = more inhibition) was “inactive”. In the case of `CC(=O)c1ccccc1OCc1ccc(C(=O)c2ccccc2)cc1`, the thallium flux ratio (lower = more inhibition) is reported as 0.103 (active). In the case of `O=C(Nc1ccccc1)O/N=C1\CCCCC1c1ccc([N+](=O)[O-])cc1[N+](=O)[O-]` (stereo not drawn), the thallium flux ratio (lower = more inhibition) is reported as “inactive”. In the case of `Cc1c(C(=O)N2CCCc3ccccc32)sc2nc(-c3ccccc3)cn12`, the thallium flux ratio (lower = more inhibition) is reported as “inactive”. With `COc1ccc([N+](=O)[O-])cc1-c1nc2ccccc2nc1-c1ccccc1` the thallium flux ratio (lower = more inhibition) was 0.129 (active). In the case of `CS/C(=C\C(=O)c1ccco1)Nc1ccccc1Cl`, the thallium flux ratio (lower = more inhibition) is reported as 0.154 (active). In the case of `O=C(c1cc(-c2ccc(O)cc2)on1)N1CCCc2ccccc21`, the thallium flux ratio (lower = more inhibition) is reported as “inactive”. For `CCOc1ccccc1Oc1cn[nH]c1-c1ccc(OC)cc1O`, the thallium flux ratio (lower = more inhibition) was “inactive”. For `CC(=O)Nc1cccc(OCC(=O)/C=C2\N(C)c3ccccc3C2(C)C)c1`, the thallium flux ratio (lower = more inhibition) was “inactive”. In the case of `Cc1cccc(-c2nc3ccc(C(=O)NCCN4CCN(C)CC4)cc3nc2-c2cccc(C)c2)c1`, the thallium flux ratio (lower = more inhibition) is reported as 0.106 (active). With `CC(=O)N1CCCc2cc(S(=O)(=O)N3CCCC(C(=O)N4CCN(c5cccc(Cl)c5)CC4)C3)ccc21` (stereo not drawn) the thallium flux ratio (lower = more inhibition) was “inactive”. With `CCCCCCCCCCCCN1C(=O)CSC1c1cccnc1` (stereo not drawn) the thallium flux ratio (lower = more inhibition) was 0.148 (active). In the case of `Cc1cccc2c1-c1sc(C(=O)NCCCN3CCc4ccccc4C3)cc1CO2`, the thallium flux ratio (lower = more inhibition) is reported as “inactive”. For `Cc1nc(N2CCN(c3ccccn3)CC2)c2c(C)c(C(=O)Nc3ccc(F)c(Cl)c3)sc2n1`, the thallium flux ratio (lower = more inhibition) was “inactive”. In the case of `CCn1ncc(Br)c1C(=O)Nc1cc(C)ccc1F`, the thallium flux ratio (lower = more inhibition) is reported as “inactive”. In the case of `COc1ccc(CN(C)C(=O)c2cc(-c3ccc(C)cc3C)nc3ccccc23)c(OC)c1OC`, the thallium flux ratio (lower = more inhibition) is reported as 0.111 (active). In the case of `Cc1nonc1C1CCCN1C(=O)c1cc(COc2cccc(C(F)(F)F)c2)on1` (stereo not drawn), the thallium flux ratio (lower = more inhibition) is reported as “inactive”. With `CSc1cccc(NC(=S)N(C(C)C)C(C)c2ccccn2)c1` (stereo not drawn) the thallium flux ratio (lower = more inhibition) was “inactive”. With `N/C(Cc1ccc([N+](=O)[O-])cc1)=N\OC(=O)COc1ccc2ccccc2c1` the thallium flux ratio (lower = more inhibition) was “inactive”. With `O=C(Oc1ccc(Br)cc1C(=S)N1CCOCC1)c1cccc([N+](=O)[O-])c1` the thallium flux ratio (lower = more inhibition) was “inactive”. With `CCCC(=O)Nc1ccc(Cl)c(NC(=O)c2ccc(Br)o2)c1` the thallium flux ratio (lower = more inhibition) was “inactive”. For `CC(C)c1ccccc1OCC(O)CN(CC(O)COc1cccc2ccccc12)C(C)C` (stereo not drawn), the thallium flux ratio (lower = more inhibition) was “inactive”. In the case of `c1ccc2c(NC3C4CC5CC(C4)CC3C5)nc(N3CCOCC3)nc2c1` (stereo not drawn), the thallium flux ratio (lower = more inhibition) is reported as 0.151 (active). For `CC(Sc1nc2ccccc2c(=O)n1Cc1ccco1)C(=O)c1ccccc1` (stereo not drawn), the thallium flux ratio (lower = more inhibition) was “inactive”. In the case of `N#Cc1ccc(S(=O)(=O)NCC(=O)OCC(=O)NCCc2ccccc2)cc1`, the thallium flux ratio (lower = more inhibition) is reported as “inactive”. For `Cc1cc(OCCCCOc2ccc(C#N)cc2)ccc1[N+](=O)[O-]`, the thallium flux ratio (lower = more inhibition) was “inactive”. In the case of `c1ccc(C(c2ccccc2)N2CCN(Cc3nnnn3C3CCCCC3)CC2)cc1`, the thallium flux ratio (lower = more inhibition) is reported as 0.129 (active). With `CC[n+]1cc(C)ccc1/C=C/c1ccc(N(C)C)cc1` the thallium flux ratio (lower = more inhibition) was 0.106 (active). In the case of `O=C(Nc1cccc(Cl)c1)Nc1ccccc1NS(=O)(=O)c1cccs1`, the thallium flux ratio (lower = more inhibition) is reported as 0.131 (active). For `COc1cccc(/C=N/Nc2cc(C)nc(-c3ccccc3O)n2)c1O`, the thallium flux ratio (lower = more inhibition) was 0.109 (active). In the case of `O=C(NCCc1c[nH]c2ccccc12)c1cccc(Br)c1`, the thallium flux ratio (lower = more inhibition) is reported as 0.159 (active).
